The source of these data is PMC11574364.

Targets include STAU1(1) (Homo sapiens, UniProt O95793); RALY (Homo sapiens, UniProt Q9UKM9); RBM25 (Homo sapiens, UniProt P49756).
Common to all, as to experiment: protein domain microarray probed with biotinylated miRNA; Domain array: 20 mM Tris-HCl pH 7.4, 200 mM KCl, 0.2 mM EDTA, 0.05% NP40, 2 ug/ul heparin, overnight 4 C. ORF array: PBS pH 7.0 with RNase inhibitor, 100 ng RNA; high values mean tight binding
Holding throughout (settings): ssRNA

In the next assay the target is T1, U1SNRNPBP (Homo sapiens, UniProt Q16560).
T1 sequence: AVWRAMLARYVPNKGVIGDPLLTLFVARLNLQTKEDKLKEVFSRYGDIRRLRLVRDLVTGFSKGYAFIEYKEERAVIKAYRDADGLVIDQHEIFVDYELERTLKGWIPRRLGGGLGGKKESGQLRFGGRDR

In another assay the target is T2, RBM47 (Homo sapiens, UniProt A0AV96).
T2 sequence: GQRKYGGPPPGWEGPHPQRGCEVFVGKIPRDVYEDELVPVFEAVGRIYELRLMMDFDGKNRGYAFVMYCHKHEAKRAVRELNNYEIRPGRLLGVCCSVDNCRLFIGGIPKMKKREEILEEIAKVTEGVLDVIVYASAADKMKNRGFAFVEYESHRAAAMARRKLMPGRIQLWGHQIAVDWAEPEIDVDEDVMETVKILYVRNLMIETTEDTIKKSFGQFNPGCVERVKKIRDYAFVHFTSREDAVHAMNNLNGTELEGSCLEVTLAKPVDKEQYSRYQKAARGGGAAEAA

Another assay has as its target T3, KHSRP(1-4) (Homo sapiens, UniProt Q92945).
T3 sequence: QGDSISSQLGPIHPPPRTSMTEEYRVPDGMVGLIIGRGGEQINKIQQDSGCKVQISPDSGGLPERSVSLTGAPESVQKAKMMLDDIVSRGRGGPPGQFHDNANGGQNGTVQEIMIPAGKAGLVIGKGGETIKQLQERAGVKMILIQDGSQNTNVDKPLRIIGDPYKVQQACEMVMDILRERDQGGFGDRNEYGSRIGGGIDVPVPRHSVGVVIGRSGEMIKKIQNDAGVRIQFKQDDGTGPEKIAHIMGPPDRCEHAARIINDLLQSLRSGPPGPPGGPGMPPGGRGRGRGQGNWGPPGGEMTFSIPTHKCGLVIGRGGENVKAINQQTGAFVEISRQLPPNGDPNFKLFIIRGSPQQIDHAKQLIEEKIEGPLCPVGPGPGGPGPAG

Another assay addresses T4, RBMS2 (Homo sapiens, UniProt Q15434).
T4 sequence: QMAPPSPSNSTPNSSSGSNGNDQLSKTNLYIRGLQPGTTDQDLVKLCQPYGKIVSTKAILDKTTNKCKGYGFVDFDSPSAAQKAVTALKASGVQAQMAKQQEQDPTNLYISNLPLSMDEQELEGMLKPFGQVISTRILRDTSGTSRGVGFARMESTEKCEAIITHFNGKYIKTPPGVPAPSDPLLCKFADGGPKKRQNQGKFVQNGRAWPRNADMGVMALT

The target in another assay is T5, STRBP(1) (Homo sapiens, UniProt Q96SI9).
T5 sequence: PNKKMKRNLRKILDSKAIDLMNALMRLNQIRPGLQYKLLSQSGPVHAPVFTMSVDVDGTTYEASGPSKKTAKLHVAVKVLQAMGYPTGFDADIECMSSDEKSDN

For a further assay, the target named is T6, RBM21 (Homo sapiens, UniProt Q9H6E5).
T6 sequence: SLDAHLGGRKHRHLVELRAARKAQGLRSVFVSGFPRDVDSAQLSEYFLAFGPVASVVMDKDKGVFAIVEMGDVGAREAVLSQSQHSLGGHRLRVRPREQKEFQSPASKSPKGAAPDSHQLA

In the next assay the target is T7, SART3 (Homo sapiens, UniProt Q15020).
T7 sequence: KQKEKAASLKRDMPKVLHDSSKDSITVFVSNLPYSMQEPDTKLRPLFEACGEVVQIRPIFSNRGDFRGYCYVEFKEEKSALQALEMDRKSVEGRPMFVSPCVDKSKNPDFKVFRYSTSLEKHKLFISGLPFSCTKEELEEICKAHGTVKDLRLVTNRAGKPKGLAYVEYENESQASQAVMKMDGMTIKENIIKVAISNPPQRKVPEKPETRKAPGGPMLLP

RALY, sequence (Q9UKM9 1-115): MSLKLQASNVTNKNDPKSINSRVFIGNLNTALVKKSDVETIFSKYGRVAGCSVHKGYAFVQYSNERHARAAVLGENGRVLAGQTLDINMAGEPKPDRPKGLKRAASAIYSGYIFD
STAU1(1), sequence (O95793 52-182): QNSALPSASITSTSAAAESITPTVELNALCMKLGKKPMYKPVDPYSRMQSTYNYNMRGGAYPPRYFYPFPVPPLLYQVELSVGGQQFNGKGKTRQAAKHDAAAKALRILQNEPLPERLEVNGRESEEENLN
RBM25, sequence (P49756 67-185): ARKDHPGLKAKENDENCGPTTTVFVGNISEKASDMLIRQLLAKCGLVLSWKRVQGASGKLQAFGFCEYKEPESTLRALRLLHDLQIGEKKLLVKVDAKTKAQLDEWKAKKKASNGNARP

Turning to AGAGGUAGUAGGUUGCAUAGUU, the binding signal was found to be 63.6 ± 1.29 fluorescence intensity with U1SNRNPBP; 29.82 ± 0.276 fluorescence intensity with RBM47; 951 ± 76.8 fluorescence intensity with KHSRP(1-4); 79.9 ± 6.82 fluorescence intensity with RBMS2; 25.68 ± 0.0778 fluorescence intensity with STAU1(1); 34.2 ± 1.84 fluorescence intensity with STRBP(1). In addition, the binding signal in the assay with RALY amounted to 1628 ± 11.4 fluorescence intensity; with RBM25, 39.5 ± 3.96 fluorescence intensity; with RBM21, 34.33 ± 0.0778 fluorescence intensity; with SART3, 36.8 ± 2.71 fluorescence intensity.
Consider CAGUGCAAUGAUGAAAGGGCAU, for which the binding signal with U1SNRNPBP is 46.4 ± 1.24 fluorescence intensity; with RBM47, 26.2 ± 2.96 fluorescence intensity; with KHSRP(1-4) it was 675 ± 8.46 fluorescence intensity; with RBMS2, 39 ± 3.47 fluorescence intensity; in the assay with STRBP(1), 37.99 ± 0.283 fluorescence intensity; with RALY it was 332 ± 5.22 fluorescence intensity. In addition, the values for the binding signal with RBM25, with RBM21 and with SART3 were 36 ± 0.488 fluorescence intensity, 38.1 ± 3.22 fluorescence intensity and 29.6 ± 6.57 fluorescence intensity, respectively.
Turning to UAGCUUAUCAGACUGAUGUUGA, the values for the binding signal in the assay with KHSRP(1-4) and in the assay with RALY were 192 ± 3.5 fluorescence intensity and 591 ± 33.9 fluorescence intensity, respectively.
With UGAGGUAGUAGGUUGUGUGGUU, the binding signal with U1SNRNPBP was 130 ± 6.12 fluorescence intensity; with RBM47, 53 ± 7.04 fluorescence intensity; with KHSRP(1-4), 992.47 ± 0.686 fluorescence intensity; with RBMS2 it was 95.1 ± 1.34 fluorescence intensity; with STAU1(1), 69.7 ± 6.19 fluorescence intensity; with STRBP(1), 125 ± 14.3 fluorescence intensity. Moreover, the binding signal was 1730 ± 54.9 fluorescence intensity with RALY, 98.3 ± 20.9 fluorescence intensity in the assay with RBM25, 63.5 ± 6.73 fluorescence intensity with RBM21 and 113 ± 30.2 fluorescence intensity in the assay with SART3.
Turning to UGAGGUAGUAGGUUGUAUGGUU, the binding signal stood at 99.4 ± 1.25 fluorescence intensity with U1SNRNPBP; 41.2 ± 0.636 fluorescence intensity with RBM47; 786 ± 28.3 fluorescence intensity with KHSRP(1-4); 91.7 ± 4.18 fluorescence intensity with RBMS2; 44.5 ± 1.05 fluorescence intensity with STAU1(1); 62.8 ± 0.686 fluorescence intensity with STRBP(1). The binding signal amounted to 1750 ± 31.6 fluorescence intensity with RALY, 63.1 ± 0.806 fluorescence intensity with RBM25, 53.6 ± 2.81 fluorescence intensity with RBM21 and 51.5 ± 2.31 fluorescence intensity with SART3.
For UGAGGUAGUAGGUUGUAUAGUU, the binding signal amounted to 419 ± 11.8 fluorescence intensity in the assay with KHSRP(1-4), 24.7 ± 2.59 fluorescence intensity in the assay with RBMS2 and 789 ± 24.3 fluorescence intensity in the assay with RALY.
